# Source: PubChem BioAssay (Sanford-Burnham Center for Chemical Genomics)
# DUSP3 inh: VHR1 phosphatase inhibitors, primary screen, biochemical, colorimetric, HTS | recombinant VHR phosphatase, colorimetric substrate read-out | Dual specificity protein phosphatase 3 (Homo sapiens), P51452 | inhibition, % at 20 µM | 50,000 compounds, 0.7% hits; in the data active means inhibition above about 60%
# Target sequence (P51452 whole entry, looked up): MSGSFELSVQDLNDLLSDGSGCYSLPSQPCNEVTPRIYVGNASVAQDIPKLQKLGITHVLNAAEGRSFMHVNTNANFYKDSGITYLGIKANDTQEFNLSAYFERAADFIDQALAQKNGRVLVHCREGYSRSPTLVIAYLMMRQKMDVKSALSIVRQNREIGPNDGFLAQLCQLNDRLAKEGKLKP
# An asterisk follows results filed as active. Shown is part of a subset that was picked to be rich in hits.
SMILES,DUSP3 inh
COc1ccc(Cl)cc1C(=O)Nc1cc(C(F)(F)F)cc(C(F)(F)F)c1,18.3
CCCCOc1ccc(C(=O)O/N=C2/CCc3cc(OC)ccc32)cc1,-0.7
Cc1c(C=O)c2ccccc2n1Cc1ccccc1Cl,-4.2
Cn1c(=O)c2c([nH]c(=S)n2Cc2ccccc2Cl)n(C)c1=O,95.4*
COc1ccccc1CN1CCN(C2CCCCC2)CC1,4.1
O=C1NC(=O)/C(=C\c2ccc(-c3cccc([N+](=O)[O-])c3)o2)S1,-1.7
COc1cccc(OCCOc2ccc(/C=N/n3cnnc3)cc2)c1,109.6*
COC(=O)CN1C(=O)/C(=C\c2ccc(C)cc2)SC1=S,12.9
O=C(CSc1nnc(-c2cccc(F)c2)n1-c1ccccc1)Nc1ccc(Br)cc1,-4.8
O=C(COc1ccc(Cl)cc1)Nc1cc(C(F)(F)F)cc(C(F)(F)F)c1,-9.6
O=C(O)CCCN1C(=O)/C(=C/C=C/c2ccccc2)SC1=S,3.2
O=C1NN(c2ccccc2)C(=O)/C1=C/c1cccn1-c1ccc([N+](=O)[O-])cc1,-0.8
O=C(/C=C/c1ccccc1)c1cccc(N2C(=O)C3C4C=CC(C4)C3C2=O)c1 (configuration not stated),-19.0
O=C(Cn1cc(C=C2C(=O)NC(=S)NC2=O)c2ccccc21)Nc1ccccc1,13.0
O=C1NC(=S)N/C1=C/c1ccc(-c2cc(C(=O)O)ccc2Cl)o1,-4.9
COc1ccc2oc(=O)c(NC(=O)c3ccccc3)cc2c1,-1.7
Cc1cccc(NC(=O)c2c(NC(=O)C(C)(C)C)sc3c2CCCC3)c1,87.9*
O=C1NC(=S)/C(=C\c2ccc(-c3ccc([N+](=O)[O-])cc3)o2)S1,99.5*
Cc1ccc([N+](=O)[O-])cc1NC(=O)C1C2C3CCC(C3)C12 (configuration not stated),6.3
C1=C=CC(OCCOc2ccc(/C=N/n3cnnc3)cc2)=CC=1,-16.5
O=C1/C(=C/C=C/c2ccccc2)SC(=S)N1CCS(=O)(=O)O,85.1*
C=CCN1C(=O)/C(=C\c2cn(C)c3ccccc23)C(=O)NC1=S,8.4
C=CCN1C(=O)/C(=C\c2ccc(-c3ccc(OC)cc3[N+](=O)[O-])o2)C(=O)NC1=S,6.2
C(=N\n1cnnc1)/c1cccc(OCCOc2ccc(C3CCCCC3)cc2)c1,103.5*
CC(C)(C)NCCCCOc1cccc(Cl)c1,-32.4
SMILES,DUSP3 inh
O=c1c2cnn(-c3ccccc3)c2nc(-c2ccccc2)n1-c1cccc(Cl)c1,-39.7
CCOc1ccc(C(=O)Nc2cc(-c3nc4ncccc4o3)ccc2C)cc1[N+](=O)[O-],3.3
Cc1ccc(C(C)C)c(OCC(=O)N/N=C/c2ccncc2)c1,-36.7
COc1cccc(N2C(=O)CC(N3CCN(C/C=C/c4ccccc4)CC3)C2=O)c1 (configuration not stated),-8.2
Cc1ccc(N2C(=O)/C(=C\c3ccc(-c4ccc(Cl)c(C(=O)O)c4)o3)C(=O)NC2=S)cc1,1.4
CCOc1ccc(/C=N/NC(=O)c2cc(-c3ccccc3)n[nH]2)cc1,9.0
O=C(O)C12C3CCCC1C32c1ccccc1 (configuration not stated),3.4
COc1cccc(OCCCOc2ccc(C)cc2C)c1,-13.2
CC(=O)/C=C(\C)N1N=C(c2ccccc2)CC1c1ccccc1 (configuration not stated),1.6
COc1ccccc1NC(=O)CC1S/C(=N\N=C2/CCCc3ccccc32)NC1=O (configuration not stated),-4.3
CC(Oc1ccccc1)C(=O)Nc1c(Cl)cccc1Cl (configuration not stated),-44.8
O=C1NC(=S)N(c2ccc(F)cc2)C(=O)/C1=C/c1ccc(-c2cccc(C(=O)O)c2)o1,86.4*
O=C1NC(=S)N(c2ccccc2)C(=O)/C1=C/c1ccc(-c2ccc(Cl)c(C(=O)O)c2)o1,45.2
C=CCN1C(=O)/C(=C/c2ccc(C)cc2)SC1=S,-12.8
CN1C(=O)/C(=C/c2ccc(-c3ccc([N+](=O)[O-])cc3)o2)SC1=S,8.0
Cc1ccc(-n2c(SCCc3ccccc3)nc3sc4c(c3c2=O)CC(C)(C)OC4)cc1,-13.5
C=CCN1C(=O)/C(=C\C=C\c2ccccc2)SC1=S,-25.8
CCn1cc(C=C2C(=O)NC(=S)NC2=O)c2ccccc21,76.5*
COc1ccc(/C=C2\SC(=S)N(CCC(N)=O)C2=O)cc1,-7.6
O=C1NN(c2cccc(Cl)c2)C(=O)/C1=C\c1ccccc1O,0.1
CCOc1ccc(Cc2c(O)n(-c3ccccc3)c(=S)[nH]c2=O)cc1,0.5
O=C(Nc1cccc(Cl)c1)/C(=C\c1cccs1)NC(=O)c1cccs1,19.0
O=C(NCCOc1ccccc1)c1cccc2ccccc12,-42.1
CC1=C(C(=O)OCCCc2ccccc2)C(c2ccc(Cl)c(Cl)c2)CC(=O)N1 (configuration not stated),99.6*
O=C1NC(=S)N/C1=C/c1ccc(-c2cccc(Cl)c2Cl)o1,-8.3
SMILES,DUSP3 inh
CN1C(=O)NC(=O)/C(=C/c2ccc(-c3ccc(C(=O)O)cc3)o2)C1=O,15.7
CCOC(=O)C1=C(O)/C(=C/c2ccc(O)cc2)SC1=Nc1ccccc1,-16.2
CSCCC(C(=O)O)N1C(=O)/C(=C\c2ccc(-c3ccc([N+](=O)[O-])cc3)o2)SC1=S (configuration not stated),80.8*
COc1cccc(N2C(=O)C3C4C=CC(C4=C4CCCCC4)C3C2=O)c1 (configuration not stated),-4.0
C=CCN1C(=O)/C(=C\c2ccc(-c3ccc(C)cc3Br)o2)C(=O)NC1=S,87.8*
COc1ccc(/C=C2\SC(=S)N(CCS(=O)(=O)O)C2=O)cc1,66.7*
C=CCN1C(=O)/C(=C/c2ccccc2Cl)C(=O)NC1=S,-1.8
COc1ccccc1N1C(=O)c2cccc3c(N4CCN(C)CC4)ccc(c23)C1=O,12.1
C/C(=N\NC(=O)C1(C)CC1(Br)Br)c1ccncc1 (configuration not stated),-6.5
C=CCN1C(=O)/C(=C\c2ccc(-c3ccc([N+](=O)[O-])cc3Cl)o2)C(=O)NC1=S,18.3
Cc1ccc(-c2cc(C(=O)N/N=C/c3ccc(Cl)cc3)[nH]n2)cc1,-4.1
C=CCN1C(=O)/C(=C\c2ccc(-c3ccc([N+](=O)[O-])cc3Br)o2)C(=O)NC1=S,30.4
O=C(Nc1cccc(NC(=O)c2ccccc2Br)c1)c1cccc(Br)c1,-7.3
O=C1C=CC(=O)N1c1ccccc1N1C(=O)C=CC1=O,84.1*
COc1ccccc1NC(=O)c1c(NC(=O)C(C)(C)C)sc2c1CCCC2,-6.5
CCOC(=O)C1=C(O)/C(=C/c2ccc(-c3ccccc3)cc2)SC1=Nc1ccc(OC)cc1,114.6*
COc1cccc(/C=C/C2=NN(c3ccc(F)cc3)C(c3cccc(OC)c3OC)C2)c1OC (configuration not stated),-30.2
O=C1C(Cl)=C(N2CCN(c3ccccc3)CC2)C(=O)N1c1ccc(Br)cc1,-10.4
Cc1ccc(C2/C(=C(\O)c3ccccc3)C(=O)C(=O)N2c2nncs2)cc1 (configuration not stated),11.2
C=CCN1C(=O)/C(=C\c2ccc(C)o2)C(=O)NC1=S,43.1
Brc1ccc(OCCOc2cccc(/C=N/n3cnnc3)c2)cc1,7.2
